An excerpt weighted towards active compounds, which were near 1.1% of everything screened.
HDAC3 inhib = blocks human histone deacetylase 3; inhibition, % at 8.3 µM; 0.15% of 320,000 active; recombinant HDAC3, fluorogenic peptide/trypsin coupled, fluorescence; O15379; in the data active = inhibition above about 26%, passing the limit was not always enough
Target sequence (O15379 whole entry, looked up): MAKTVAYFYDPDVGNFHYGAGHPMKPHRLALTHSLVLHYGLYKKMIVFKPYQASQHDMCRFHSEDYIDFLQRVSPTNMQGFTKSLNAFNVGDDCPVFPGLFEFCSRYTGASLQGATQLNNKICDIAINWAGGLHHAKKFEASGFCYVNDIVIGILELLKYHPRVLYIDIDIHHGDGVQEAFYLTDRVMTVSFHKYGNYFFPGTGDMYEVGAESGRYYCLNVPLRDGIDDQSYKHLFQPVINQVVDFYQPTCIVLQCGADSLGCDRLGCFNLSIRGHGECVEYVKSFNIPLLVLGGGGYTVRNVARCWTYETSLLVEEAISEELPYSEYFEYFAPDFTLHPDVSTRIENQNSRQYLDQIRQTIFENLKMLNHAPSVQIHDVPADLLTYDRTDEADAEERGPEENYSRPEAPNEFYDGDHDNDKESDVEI
LANA DNA inh = inhibitors of KSHV LANA C-terminal domain DNA binding. MBP-C-LANA/FAM-LBS DNA binding, fluorescence polarization. 0.078% of 340,000 active. inhibition, % at 9 µM;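 active = highest replicate inhibition at or above 60% at 9 µM, even if other replicates fall short; inactive = all replicates below 60% inhibition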;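 also: 0% = neutral control wells and 100% = 4 µM acridine orange control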
Keap1 Nrf2 FP = Keap1-Nrf2 (human) interaction inhibition; Q14145; Keap1 Kelch-Nrf2 peptide fluorescence polarization, 1536-well; inhibition, % at 9.4 µM; 0.15% of 340,000 active; AID 504523; in the data active = inhibition above about 12%;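 also: human Keap1 Kelch domain with fluorescein labeled Nrf2 9mer peptide probe; 0% = neutral control wells and 100% = peptide positive control; higher means more block of Keap1 binding to Nrf2 peptide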
NSD2 inh = blocks human histone methyltransferase NSD2; O96028; NSD2 peptide methylation, AlphaScreen, 120 min; inhibition, % at 12.5 µM; 0.54% of 310,000 active; in the data active = inhibition above about 50%
N-glyco inh = blocks N-linked glycosylation in D54 reporter cells; AID 588692; reporter increase, % at 12.5 µM; D54 ERlucT glycosylation luciferase reporter, 24 h; percent of 100 nM tunicamycin response; 0.23% of 360,000 active;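 active = mean luciferase reporter signal, scaled so untreated is 0 and the glycosylation-blocking control 100, at or above a set limit in every replicate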;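 also: luciferase carries N-glycosylation sites so blocking glycosylation raises the light; 0% = median of neutral control wells and 100% = median of 100 nM tunicamycin wells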
CASP6 VEID inh = blocks human caspase-6 cleavage activity | inhibition, % at 12.5 µM | 0.53% of 350,000 active | P55212 | purified caspase-6, Z-VEID-R110 cleavage fluorescence | AID 686996;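 active = mean inhibition across replicates at least about 35%, with every replicate also reaching that limit, limit read from the data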;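 also: 0% = median of neutral control wells and 100% = no fluorescence left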
An asterisk follows results filed as active; . = no result shown.

SMILES	HDAC3 inhib	LANA DNA inh	Keap1 Nrf2 FP	NSD2 inh	N-glyco inh	CASP6 VEID inh
Cc1cc(C)n(CC(O)COc2cccc(OCC(O)Cn3nc(C)cc3C)c2)n1 (stereo unspecified)	12	-2	-4	.	-3	.
COCCNC(=S)N(CCO)Cc1cc2cc3c(cc2[nH]c1=O)OCCO3	32*	3	-12	0	1	3
Cc1ccc(S(=O)(=O)c2cc(Nc3ccccc3)ccc2O)cc1	-2	-1	0	.	2	15
C[n+]1c2n(c3ccccc31)N=C(c1ccc(Cl)cc1)CS2	55*	-2	0	2	22	.
Cc1ccc(S(=O)(=O)n2c(C)nc3ccccc32)cc1	-3	-1	-2	-3	0	41*
CN(CC(=O)Nc1sc2c(c1C#N)CCCCC2)Cc1nc2ccccc2c(=O)[nH]1	5	1	-1	0	5	-4
O=C(Oc1ccc(-c2nnco2)cc1)c1ccco1	63*	-1	-1	-1	1	0
Cc1ccc(NC(=O)CCS(=O)(=O)c2cc3[nH]c(=O)c(=O)[nH]c3cc2C)cc1	-5	1	-2	5	1	37*
Cc1noc(C)c1NC(=O)N(C)C[C@H]1Oc2ccc(NC(=O)C3CCCCC3)cc2C(=O)N([C@@H](C)CO)C[C@H]1C	.	.	.	.	.	-1
Cc1cccc2sc(NC(=O)c3cc(S(=O)(=O)N(C)C)ccc3N3CCCC3)nc12	3	2	4	-2	87*	-3
C[C@@H]1CN([C@@H](C)CO)C(=O)Cc2cc(NS(=O)(=O)c3cccs3)ccc2O[C@@H]1CN(C)Cc1ccccc1	.	.	.	.	.	2
Nc1cc([N+](=O)[O-])ccc1N1C(=O)CCCC1=O	0	1	5	-1	-1	40*
O=C(c1ccccc1)c1ccc(N2CCOCC2)cc1	.	2	-1	1	-6	-32
Cc1ccc(NC(=O)c2cc(S(=O)(=O)N3CCCCC3)ccc2N2CCOCC2)cc1S(=O)(=O)N(C)C	.	-1	-2	-2	-4	-1
Cc1ccc(N2C(=O)C3C(C2=O)N2CCCN2C3c2ccccc2)cc1C (stereo unspecified)	-1	0	-9	6	0	3
O=c1[nH]c(Cc2ccc(F)cc2)nc2scc(-c3ccc(F)cc3)c12	-6	0	-2	-2	-3	-5
COc1cc2c(cc1OC)C(C)N(C(=O)Nc1ccccc1)CC2 (stereo unspecified)	-4	-1	-3	-2	35*	-3
Cc1ccc(C(=O)N/C(=C\c2cccs2)C(=O)NCCc2c[nH]c3ccccc23)cc1	5	-1	-10	-2	42*	.
CCN(CC(=O)Nc1c(F)cccc1F)C(=O)c1ccc(C(F)(F)F)cc1	-10	0	5	-1	-1	2
CC(C)c1ccc(S(=O)(=O)N2CCN(CC(=O)c3ccc(O)c(O)c3)CC2)cc1	0	4	3	96*	0	57*
COc1ccccc1/C=C/C(=O)NNC(=O)c1cc(C)oc1C	.	-4	0	2	0	1
CC1CCc2nc3ccc(S(=O)(=O)N4CCC(C(=O)NCc5ccccc5Cl)CC4)cc3c(C(=O)O)c2C1 (stereo unspecified)	-4	-1	-2	1	2	45*
O=C(C1CCCO1)N1CCN(C(=S)Nc2ccc(F)cc2)CC1 (stereo unspecified)	-9	-1	0	-2	-2	-1
Cc1ccc2c(c1)c1c(n2CC(O)Cn2c(C)nc3ccccc32)/C(=N\O)CCC1 (stereo unspecified)	28*	0	-4	.	-1	.
O=C(Cn1c2ccc(F)cc2c2nc3n(c(=O)c21)CCS3)NC1CCCC1	-22	0	0	0	0	52*
O=C(C=Cc1ccco1)c1ccco1	.	7	-1	0	3	56*
O=C(Nc1c2ccccc2nc2ccccc12)C(Cl)(Cl)Cl	-118	2	6	.	93*	.

Bioassay records: PubChem BioAssay, Broad Institute
